# Hits are enriched below; roughly 2.8% of the tested compounds scored in any of these assays.
# Pol eta inh-1: inhibitors of human DNA polymerase eta | 390,000 tested, 1.2% active | recombinant Pol eta, fluorescent DNA replication assay | Potency, µM (titrated, usually from 114 µM), for inactives: at the highest dose activity change, negative = inhibition, actives largely listed as inhibitors | AID 588591; further: potency means the concentration at half of the fitted maximal effect; on the % scale 0 is the no-effect control and ±100 the full control effect
#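 Pol eta at 10 nM preincubated with compounds 15 min at room temperature; reaction started with fluorescent substrate (50 nM final) and read kinetically at 0 and 10 min.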
# Pol kappa inh-1: inhibitors of human DNA polymerase kappa. Q9UBT6. purified Pol kappa, fluorescent DNA synthesis assay, 10 min. Potency, µM (doses to about 107 µM), inactives show top-dose activity, negative = inhibition, usual class: inhibitors. 400,000 tested, 0.53% active. AID 588579; further: potency means the concentration at half of the fitted maximal effect; on the % scale 0 is the no-effect control and ±100 the full control effect
#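 First, compounds were pin-transferred onto 10 nM Pol kappa. After 15 min at room temperature, substrate was added to 50 nM final. Fluorescence was then measured kinetically at 0 and 10 min.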
# Pol beta inh-1: inhibitors of human DNA polymerase beta; P06746; Pol beta primer extension/strand displacement, fluorescence kinetic; Potency, µM (series often up to 114 µM), for the others: at the top dose activity change, negative = inhibition, usual class: inhibitors; 340,000 tested, 1.3% active; AID 485314; further: potency means the concentration at half of the fitted maximal effect; on the % scale 0 is the no-effect control and ±100 the full control effect
#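 Kinetic readout of DNA synthesis with strand displacement by Pol beta. Compound and 10 nM enzyme sit 15 min at room temperature; 50 nM substrate starts the reaction, read immediately and at 10 min.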
# WRN helicase inh-1: WRN helicase (human) inhibition; Q14191; WRN helicase unwinding, fluorescent forked duplex, kinetic; Potency, µM (highest dose often 114 µM), inactives show at the highest dose activity change, negative = inhibition, hits mostly inhibitors; 360,000 tested, 0.46% active; further: potency means the concentration at half of the fitted maximal effect; on the % scale 0 is the no-effect control and ±100 the full control effect; nearly all actives have a fitted effect of over 55% in size
#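 WRN at 20 nM final was preincubated with compound for 15 min at room temperature; reaction started with 100 nM forked duplex oligonucleotide carrying fluorophore and quencher plus 2 mM ATP (final). Unwinding followed kinetically by red fluorescence (ex 525/em 598 nm).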
# PI5P4K alpha inh: blocks human PI5P4K alpha kinase activity | AID 652105 | 330,000 tested, 1.2% active | PI5P4Kalpha enzyme, ADP-Glo luminescence, 60 min; hits give low values | max response, % | P48426; active means max response of -50% or lower; inconclusive means between -30% and -50%; inactive means -30% or higher; further: value at the top dose of about 77 µM; on the % scale 0 is the no-effect control and ±100 the full control effect
#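 ADP-Glo luminescence end-point read after a 60 min room-temperature kinase reaction of PI5P4Kalpha plus substrate, initiated with ATP at 5 microM final. Buffer: 0.038 M HEPES pH 7.4, EGTA, 0.1% CHAPS, 5% DMSO.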
# POLI inh: blocks human DNA polymerase iota activity | Potency, µM (highest dose often 115 µM), for inactives: at the highest dose activity, negative = inhibition, hits mostly inhibitors | Q9UNA4 | AID 588590 | 390,000 tested, 1% active | Pol iota fluorescent replication assay, 10 min; further: potency means the concentration at half of the fitted maximal effect
#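 Pol iota at 10 nM preincubated 15 min with compounds at room temperature; reaction started with fluorescent substrate, 50 nM final. Fluorescence read kinetically at 0 and 10 min; buffer-only wells as negative control.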
# Pol beta inh-2: Human Pol beta inhibitor hit validation; AID 540280; 250 tested, 87% active; Pol beta primer extension/strand displacement, fluorescence kinetic; Potency, µM, most hits filed as inhibitors; shares compounds with Pol beta inh-1; calls by dose curve; further: potency means the concentration at half of the fitted maximal effect
# Klenow counter: inhibits Klenow fragment polymerase in counter-screen. 250 tested, under 10 active. activity change, negative = inhibition, % at 57.1 µM. Klenow exo- polymerase counter-screen, fluorescent DNA substrate. AID 540300. shares compounds with Pol beta inh-1
# HIV RT inh: counter-screen for DNA polymerase beta inhibitors: HIV-1 RT inhibition; shares compounds with Pol beta inh-1; HIV-1 RT polymerase activity, counter-screen; activity % (negative = inhibition, positive = activation), % at 57.1 µM; 250 tested, under 10 active; AID 540301
# POLB inh gel: DNA polymerase beta inhibition, radiolabeled validation | shares compounds with Pol beta inh-1 | radiolabeled primer extension gel assay, phosphorimager | inhibition, % at 10 µM | 110 tested, 91% active;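 active means inhibition at 10 µM of 30% or more; inconclusive means no clear call, values can overlap the other calls; inactive means inhibition at 10 µM under 30%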
# POLI cherry-pick: Human Pol iota inhibitor confirmatory assay. 1,500 tested, 77% active. Pol iota primer extension, TAMRA/BHQ fluorescence. Potency, µM, usual class: inhibitors. shares compounds with Pol kappa inh-1. AID 720496; further: potency means the concentration at half of the fitted maximal effect
# Pol kappa inh-2: Pol kappa (human) inhibition, cherry-pick confirmation | shares compounds with Pol eta inh-1 | purified Pol-kappa, fluorescent strand-displacement substrate | Potency, µM, usual class: inhibitors | 920 tested, 76% active; further: potency means the concentration at half of the fitted maximal effect
# Pol eta inh-2: confirmation of human DNA polymerase eta inhibitors | Pol eta primer extension, TAMRA/BHQ fluorescence, 10 min | AID 720502 | 2,600 tested, 64% active | Potency, µM, actives largely listed as inhibitors | shares compounds with Pol eta inh-1; further: potency means the concentration at half of the fitted maximal effect
# WRN helicase inh-2: confirmation of human WRN helicase inhibitors | WRN helicase DNA unwinding, fluorescence kinetic | shares compounds with WRN helicase inh-1 | Potency, µM (titrated, usually from 57.1 µM), inactives show at the top dose activity, negative = inhibition, usual class: inhibitors | 610 tested, 63% active | AID 720497; further: potency means the concentration at half of the fitted maximal effect; nearly all actives have a fitted effect of over 65% in size
# TO DNA binding: counter-screen for WRN helicase inhibitors: DNA binding; shares compounds with WRN helicase inh-1; thiazole orange DNA binding displacement, fluorescence; Potency, µM (doses to about 57.1 µM), for inactives: at the highest dose activity change, negative = inhibition, usual class: inhibitors; 610 tested, 10% active;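 further: drop in dye fluorescence marks compound binding to DNA; potency means the concentration at half of the fitted maximal effect; on the % scale 0 is the no-effect control and ±100 the full control effect; nearly all actives have a fitted effect of over 60% in size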
# BLM helicase inh: blocks human BLM helicase in WRN counterscreen | shares compounds with WRN helicase inh-1 | Recombinant BLM helicase DNA unwinding, red fluorescence | Potency, µM (doses to about 57.1 µM), inactives show at the top dose activity change, negative = inhibition, most hits filed as inhibitors | 610 tested, 60% active | AID 720503; further: potency means the concentration at half of the fitted maximal effect; nearly all actives have a fitted effect of over 60% in size
# Target sequence (P54132 whole entry, looked up): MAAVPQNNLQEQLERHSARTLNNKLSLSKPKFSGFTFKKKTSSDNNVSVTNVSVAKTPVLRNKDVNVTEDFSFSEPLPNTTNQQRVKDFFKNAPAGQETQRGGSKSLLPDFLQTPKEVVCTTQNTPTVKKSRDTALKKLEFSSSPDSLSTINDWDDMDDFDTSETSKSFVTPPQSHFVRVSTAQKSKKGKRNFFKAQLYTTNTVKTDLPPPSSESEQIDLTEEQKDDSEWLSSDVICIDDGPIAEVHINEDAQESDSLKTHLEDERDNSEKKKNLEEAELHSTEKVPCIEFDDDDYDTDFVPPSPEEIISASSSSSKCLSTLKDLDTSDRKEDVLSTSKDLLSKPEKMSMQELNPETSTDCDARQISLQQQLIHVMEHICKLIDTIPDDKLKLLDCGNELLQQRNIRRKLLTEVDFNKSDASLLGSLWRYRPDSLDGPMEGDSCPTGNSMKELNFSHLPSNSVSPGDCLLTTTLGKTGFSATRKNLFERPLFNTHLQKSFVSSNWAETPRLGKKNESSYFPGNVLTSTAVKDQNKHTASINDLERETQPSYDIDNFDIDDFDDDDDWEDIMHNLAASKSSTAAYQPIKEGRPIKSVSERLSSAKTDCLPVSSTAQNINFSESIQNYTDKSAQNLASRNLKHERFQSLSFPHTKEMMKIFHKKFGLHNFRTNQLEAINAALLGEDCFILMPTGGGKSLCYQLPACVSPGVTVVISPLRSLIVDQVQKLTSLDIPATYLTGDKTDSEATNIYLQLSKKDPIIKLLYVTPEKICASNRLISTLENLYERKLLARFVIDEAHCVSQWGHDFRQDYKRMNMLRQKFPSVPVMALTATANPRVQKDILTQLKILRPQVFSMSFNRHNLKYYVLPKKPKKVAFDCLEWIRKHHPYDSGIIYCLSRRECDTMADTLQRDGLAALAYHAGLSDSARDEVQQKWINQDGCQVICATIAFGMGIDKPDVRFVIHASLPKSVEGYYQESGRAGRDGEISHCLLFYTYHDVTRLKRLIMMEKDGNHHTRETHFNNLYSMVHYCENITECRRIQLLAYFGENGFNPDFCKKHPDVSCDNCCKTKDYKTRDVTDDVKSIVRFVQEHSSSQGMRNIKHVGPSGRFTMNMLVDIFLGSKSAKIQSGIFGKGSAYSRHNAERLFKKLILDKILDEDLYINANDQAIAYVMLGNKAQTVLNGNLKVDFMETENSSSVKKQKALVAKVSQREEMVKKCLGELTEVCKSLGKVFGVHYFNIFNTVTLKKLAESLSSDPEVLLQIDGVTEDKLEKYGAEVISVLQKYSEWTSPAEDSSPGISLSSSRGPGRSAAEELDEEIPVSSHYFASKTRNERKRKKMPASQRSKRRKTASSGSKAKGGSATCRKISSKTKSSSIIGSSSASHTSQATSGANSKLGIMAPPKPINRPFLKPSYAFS
# ADP-Glo interf: interferes with ADP-Glo detection without enzyme present | 1,100 tested, under 10 active | ADP-Glo detection counter-screen, luciferase luminescence, no enzyme | shares compounds with PI5P4K alpha inh | Potency, µM (series often up to 76.9 µM), for inactives: at the top dose activity change, negative = inhibition, hits mostly inhibitors
# Starred values were filed as active, the others as inactive; u = inconclusive; x = no result given; [ ] = another dose, or the depositor's remark. Unless noted, the call rests on the fitted dose curve; in most records, active means well fitted curve in the direction sought with a large enough effect; inconclusive means small, poorly fitted or top-dose-only effect, or another doubt; inactive means no such curve, though single readings can be large; an effect the other way counts as inactive or inconclusive.
SMILES,Pol eta inh-1,Pol kappa inh-1,Pol beta inh-1,WRN helicase inh-1,PI5P4K alpha inh,POLI inh,Pol beta inh-2,Klenow counter,HIV RT inh,POLB inh gel,Pol eta inh-2,ADP-Glo interf,others
CN(C)c1ncc2nc(-c3cccs3)c(=O)n(Cc3cccs3)c2n1,x,-4%[60.1 µM],x,x,x,x,x,x,x,x,x,x,
Cc1sc(NC(=O)c2sc3nc4c(C)cccc4cc3c2N)c(C#N)c1C,2.8µM*,-27%,5µM*,u,-63*,u,8.9*,-30,2,x,x,-6%,
Cc1ccc(NC(=O)CN(C)C(=O)COc2ccc(C(=O)c3ccc(F)cc3)cc2)cc1,u,u,18%,-2%[11.6 µM],-2,u,x,x,x,x,x,5%,
O=C(Cn1cnc2scc(-c3cccc([N+](=O)[O-])c3)c2c1=O)NCc1ccco1,20µM*,79µM*,10µM*,u,-94*,20µM*,16*,-12,u,x,60*,4%,POLI cherry-pick=47*;Pol kappa inh-2=47*
N#Cc1ccccc1S(=O)(=O)N1CCN(C(=O)C2CCCC2)CC1,-9%,8%,-6%,5%,-1,6%,x,x,x,x,x,x,
Cc1ccc(NC(=O)c2c3c(nc4ccccc24)CCC3)cc1S(=O)(=O)N(C)C,u,79µM*,10µM*,-3%[11.6 µM],-52*,22µM*,35*,-16,45,89*,u,3%,
O=C(Nc1cccc(S(=O)(=O)NC2=NCCCCC2)c1)c1cc(-c2ccco2)nc2ccccc12,u,79µM*,7.9µM*,u,-73*,14µM*,11*,-22,25,x,x,-10%,
CN(C)Cc1ccccc1CNC(=O)c1ccc(Cl)c(S(=O)(=O)NC2CC2)c1,-14%,x,x,9%,0,x,x,x,x,x,x,x,
N#Cc1c(NC(=O)CSc2ncnc3sccc23)oc(-c2ccco2)c1-c1ccco1,14µM*,45µM*,10µM*,u,-79*,u,28*,-20,-2,93*,19*,4%,POLI cherry-pick=42*;Pol kappa inh-2=6.7*
CCCc1cc(=O)oc2cc(C)c(CN3CCCC3)c(O)c12,22µM*,20µM*,6.3µM*,40µM*,-81*,5µM*,25*,-25,23,5,67*,-10%,
O=C(CSc1n[nH]c(-c2ccccc2)n1)c1ccc(O)c(O)c1,40µM*,25µM*,16µM*,16µM*,x,18µM*,32*,-28,u,25,x,x,WRN helicase inh-2=19µM*;TO DNA binding=-2%;BLM helicase inh=19µM*
CCc1ccccc1NS(=O)(=O)c1ccc2[nH]cc(C(=O)NC3CCCC3)c(=O)c2c1,u,-22%,u,-20%,1,u,x,x,x,x,x,x,
CC(C)(C)c1ccc(C(=O)OCC(=O)N2CCC(c3ccccc3)=N2)cc1,-14%,15%,x,3%,-2,19%,x,x,x,x,x,x,
Cc1cccc(-c2nc3c4ccccc4nc(N4CCN(c5cc(C)ccc5C)CC4)n3n2)c1,-11%,5%,-1%,x,x,11%,x,x,x,x,x,x,
CCCN(C(=O)c1cc2c(s1)CCC2)c1c(N)n(Cc2ccccc2)c(=O)[nH]c1=O,25µM*,u,10µM*,-34%,-66*,u,22*,-13,-9,91*,76*,2%,POLI cherry-pick=u
O=C(Cc1ccc(S(=O)(=O)N2CCOCC2)s1)Nc1nc2c(s1)CCCC2,4µM*,18µM*,7.1µM*,35µM*,-66*,u,28*,-36,28,99*,30*,-3%,POLI cherry-pick=34*;Pol kappa inh-2=21*
Cc1c(Cc2ccccc2)c(=O)oc2c(O)c(O)ccc12,u,u,13µM*,28µM*,-28,8.9µM*,5*,-27,40,x,x,x,WRN helicase inh-2=6.8µM*;TO DNA binding=-17%;BLM helicase inh=6.8µM*
CCOC(=O)N1Cc2cc3ccccc3nc2C1,-16%,x,x,5%,3,x,x,x,x,x,x,x,
CNC(=O)COC(=O)c1cc(-c2ccco2)nc2ccccc12,11µM*,25µM*,3.5µM*,79µM*,-87*,u,28*,-38,u,100*,19*,1%,POLI cherry-pick=21*;WRN helicase inh-2=15µM*;TO DNA binding=-29%;BLM helicase inh=4.8µM*
CC1CCCN(S(=O)(=O)c2cc(C(=O)NCc3ccco3)ccc2Cl)C1 (stereo unspecified),-20%,-7%,x,-6%,-19,12%,x,x,x,x,x,x,
Cc1ccsc1CN(C)c1ncnc2ccc(-c3ccoc3)cc12,x,x,x,x,x,x,x,x,x,x,x,2%,

# Source: PubChem BioAssay (National Center for Advancing Translational Sciences (NCATS))
